Measured values from PubChem BioAssay AID540356 (Broad Institute, 2011).
About 360 (14%) of roughly 2,500 compounds were called active. These entries were drawn from the full list. Unmarked numbers belong to inactive results.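 How the source made its calls: active means signal-lowering compounds whose fitted half-maximal concentration AC50 is no higher than ten times their top tested concentration; inconclusive means flat curve with 30 to 70% inhibition, or poor fit; inactive means flat within 30%, signal increase, or AC50 above limit.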

Assay: non-specific inhibitors of H2O2 luminol chemiluminescence – biochemical, luminescence, no ALR or DTT, cherry-pick, artefact control for ALR inhibitor project, dose response (AID 540356);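 on activity change, negative = inhibition: 0% = median of neutral control wells and -100% = median of quercitin 100 µM wells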
Details: HRP/H2O2 luminol luminescence counterscreen; series mostly up to 10 µM; activity change, negative = inhibition: at the top concentration

SMILES | activity change, negative = inhibition [%] | AC50
COc1ccc(C2=CSC3=NNC4(CCCCC4)NN23)cc1 | -0.282 | –
Cc1cc(C(=O)Nc2nnc(-c3ccccc3)s2)no1 | 4.74 | –
COc1cc(/C=N/Nc2nc(=O)[nH]nc2C)ccc1O | -6.83 | –
COc1ccccc1-n1cnc2cc(NCc3ccccc3O)ccc21 | -0.965 | –
Nc1ccc2nc[nH]c2c1 | -6.66 | –
COc1ccc2[nH]c(=S)[nH]c2c1 | -5.52 | –
O=C1N/C(=N\S(=O)(=O)Cc2ccccc2)S/C1=C/c1cc([N+](=O)[O-])ccc1O | -0.915 | –
COc1cc(/C=C2\SC(=Nc3ccccc3OC)NC2=O)ccc1O | -10.1 | –
Fc1ccc(-c2ccnc(=S)[nH]2)cc1 | – | 2.78 µM (active)
CC1(CCC(=O)N2CCCC(Nc3ccc(F)cc3)C2)CC1 (stereo unspecified) | -2.92 | –
Cn1c(CNS(=O)(=O)c2ccc(Br)cc2)n[nH]c1=S | -0.165 | –
COc1cccc(/C=N/NC(=O)CC2C(=O)NN=C2C)c1O (stereo unspecified) | -6.48 | –
O=c1oc2ccccc2cc1-c1ccc(O)cc1 | -10.8 | –
COc1cc(/C=N/NC(=O)Cn2cnc3c2c(=O)n(C)c(=O)n3C)ccc1O | -4.29 | –
CCN(CC)c1ccc(NC(=O)CN2CCN(c3nc(C)cc(C)n3)CC2)cc1 | -15.6 | –
CN(C)c1ccc(-c2n[nH]c(=S)n2-c2ccccc2)cc1 | -1.29 | –
COc1cc(C(=S)N(C)C)ccc1O | -16.8 | –
Cc1nc(C)c(CC(=O)N/N=C/c2ccc(O)cc2)c(=O)[nH]1 | -2.84 | –
CC(C)c1ccc(NC2CCCN(C(=O)CCCn3cncn3)C2)cc1 (stereo unspecified) | -0.691 | –
COC(=O)Nc1ccc(S(=O)(=O)N2CCC(C(=O)N(C)C3CCCCC3)CC2)cc1 | -4.36 | –
Cc1ccc(O)c(NC(=O)CCCC(=O)O)c1 | 0.036 | –
O=C(Nc1ccc(N2CCCCC2)cc1)c1cccnc1 | 0.535 | –
CC(=O)Oc1cc2oc(=O)cc(C)c2cc1Cl | -1.43 | –
O=C(c1ccc2c(c1)OCO2)N1CCN(c2ccccc2)CC1 | 0.839 | –
COc1ccccc1C(=O)NCCN1CCN(c2ccccc2)CC1 | -0.099 | –

SMILES | activity change, negative = inhibition [%] | AC50
Clc1c(CSc2nc3ccccc3o2)nc2ccccn12 | -2.53 | –
CC(c1ccc(F)cc1)n1c(-c2cccs2)n[nH]c1=S (stereo unspecified) | -0.882 | –
Nc1ccc2oc(-c3cccs3)nc2c1 | 0.849 | –
Cc1ccc(S(=O)(=O)Nc2ccc(N(C)C)cc2)cc1 | 0.687 | –
CCCCN(C)S(=O)(=O)c1ccc(C(=O)Nc2nnc(-c3ccco3)o2)cc1 | -1.54 | –
COc1ccc(-c2nc(=S)[nH][nH]2)cc1 | – | 2.94 µM (active)
CCc1ccc(-c2csc3[n+]2CCN3C(C)=O)cc1 | -4.47 | –
CCn1c(-c2ccc(Cl)cc2)n[nH]c1=S | -8.41 | –
Nc1ncc(Br)cc1S(=O)(=O)NCCC(=O)N1CCN(c2ccccc2)CC1 | 0.555 | –
Cc1nc(C(F)(F)F)c(C(=O)O)cc1-c1nc(-c2ccccc2)cs1 | -3.6 | –
O=C(CCN1CCN(C(c2ccccc2)c2ccccc2)CC1)N/N=C/c1ccc(O)cc1 | -4.67 | –
COc1cc(/C=N/Nc2ccccc2)ccc1O | -7.74 | –
Cc1cc(-c2nsc(=O)o2)c(S(C)(=O)=O)s1 | -3.28 | –
Cc1ccc(Nc2c(-c3ccccc3O)nc3ncccn23)cc1 | -0.343 | –
CC(C)c1ccc(NC2CCCN(C(=O)c3cscn3)C2)cc1 (stereo unspecified) | -3.5 | –
Oc1ccccc1N1CCN(c2nnnn2-c2ccccc2)CC1 | 2.71 | –
CNC(=O)c1cc(Nc2nnc(-c3ccc(O)cc3)c3ccccc23)ccc1OC | -3.44 | –
COc1cc(-c2nc(=S)[nH][nH]2)cc(OC)c1OC | – | 3.9 µM (active)
Cc1cccc(-n2c(-c3ccoc3C)n[nH]c2=S)c1 | -11.9 | –
Cc1nc(SCc2cccnc2)[nH]c(=O)c1C | 1.87 | –
O=C(Cn1cnc2ccccc21)N/N=C/c1ccccn1 | -0.451 | –
CC[C@@H](C)[C@H](NC(=O)Cc1c(C)c2cc3c(C)coc3c(C)c2oc1=O)C(=O)O | -7.97 | –
Cc1ccc(-c2n[nH]c(=S)n2/N=C/c2c(C)[nH]n(-c3ccccc3)c2=O)cc1 | -10.5 | –
Cc1[nH]c2ccccc2c1N=Nc1cccc(C(=O)O)c1 | -10.3 | –
CN(C)S(=O)(=O)c1cccc(-c2cn3cccnc3n2)c1 | -0.689 | –

SMILES | activity change, negative = inhibition [%] | AC50
COc1cccc(N2CCN(CC(=O)NC(C)c3ccccc3)CC2)c1 (stereo unspecified) | -1.52 | –
O=c1ccc(-c2n[nH]c(=S)n2-c2ccc(F)c(Cl)c2)n[nH]1 | 2.95 | –
COc1cc(/C=N/N=C2/NC(=O)C(c3ccccc3)S2)ccc1O (stereo unspecified) | -6.81 | –
COc1ccc(/C=N\NC(=O)CCN2CCN(c3ccccc3)CC2)cc1OC | 0.672 | –
CC(=O)N1CCN(C(=S)c2ccc(N(C)C)cc2)CC1 | -6.25 | –
CCn1c(-c2ccc(N)cc2)nc2ccccc21 | 5.07 | –
CSCC[C@H](NC(=O)N1CCn2c1nc1ccccc12)C(=O)NC1CCCCC1 | 0.885 | –
O=C(C[n+]1ccccc1)N/N=C/c1ccc(O)cc1 | – | 6.56 µM (active)
O=C(NCC(c1ccco1)N1CCc2ccccc21)c1ccccc1F (stereo unspecified) | 0.891 | –
Cc1cc(N)n2ncc(-c3ccccc3)c2n1 | -0.253 | –
Nc1ccc2sc(N)nc2c1 | 0.855 | –
O=C(Nc1ccccc1N1CCCC1)c1cccnc1 | -10.3 | –
COc1cc(CNc2ncc(-c3ccc(Cl)cc3)n2C)cc(OC)c1OC | -1.7 | –
COc1ccc(OC)c(CNc2ccc3c(c2)nc(C)n3C)c1 | -7.25 | –
CC(C)c1ccc(NC2CCCN(C(=O)C3=NN(C)C(=O)CC3)C2)cc1 (stereo unspecified) | -5.77 | –
COc1cc(/C=N/NC(=O)c2cccc(NC(=O)c3ccccc3)c2)ccc1O | -4.89 | –
Cc1cc(C)nc(Sc2c(C)nn(-c3ccccc3)c2C)n1 | -0.742 | –
O=C(C1CCCC1)N1CCCC(Nc2ccccc2)C1 (stereo unspecified) | -1.5 | –
CC(C)(C)c1cc(-c2n[nH]c(=S)n2-c2ccccc2F)n[nH]1 | -5.97 | –
COc1ccc(OC)c(C2C(C#N)=C(N)Oc3cc(N)ccc32)c1 (stereo unspecified) | -8.04 | –
COc1cc(/C=N/NC(=O)c2nc3ccccn3c2C)cc(OC)c1O | -5.24 | –
S=c1[nH]nc(C2CCCCC2)n1/N=C/c1ccccn1 | -9.61 | –
Nc1ccc(-c2nc3ccc([N+](=O)[O-])cc3[nH]2)cc1 | -2.03 | –
CNc1nnc(CSc2nc3ccccc3s2)s1 | -0.989 | –
COc1cccc(/C=N/NC(=O)NC2CCCCC2)c1O | -11.7 | –

SMILES | activity change, negative = inhibition [%] | AC50
CC(C)(C)c1ccc(Oc2ccc(NC(=O)CCCC(=O)O)cn2)cc1 | -11.2 | –
Cc1nc2ccc(-c3nc4ccc(N)cc4[nH]3)cc2[nH]1 | – | 4.68 µM (active)
CN(C)c1ccc(/C=N/Nc2ccc(-n3ccnc3)nn2)cc1 | -5.8 | –
CN(C)c1ccc(CN(C(=O)c2ccccc2Br)C2CCS(=O)(=O)C2)cc1 (stereo unspecified) | -3.29 | –
Cn1c(=O)c2c(nc(N/N=C/c3ccncc3)n2Cc2ccccc2)n(C)c1=O | -3.48 | –
COC(=O)[C@H](Cc1ccccc1)NC(=O)N1CCN(c2ccccc2)CC1 | 0.603 | –
Cc1occc1C(=O)N1CCCC(Nc2ccc(C(C)C)cc2)C1 (stereo unspecified) | -3.64 | –
C/C(=N\NC(=O)c1cccc(N/N=C(\C)c2ccncc2)c1)c1ccncc1 | -0.18 | –
O=C(NNc1nc2cc3c(cc2s1)OCO3)c1ccccc1 | -0.28 | –
Cc1ccc(S(=O)(=O)Nc2ccc(O)c(Sc3ncn[nH]3)c2)cc1 | – | 10.4 µM (active)
Nc1cccc(/C=C/c2ccncc2)c1 | -4.25 | –
Nc1ccc2nc(NC(=O)C3CCCCC3)sc2c1 | -15.8 | –
COc1ccccc1N1CCN(CCc2n[nH]c(=S)n2-c2ccccc2)CC1 | -1.88 | –
Oc1cc(O)cc(/C=C/c2ccc(O)c(O)c2)c1 | – | 5.21 µM (active)
C/C(=N\NC(=O)c1ccc(N/N=C(\C)c2ccncc2)cc1)c1ccncc1 | – | 7.62 µM (active)
Nc1cccc(-c2cn3cccnc3n2)c1 | – | 4.52 µM (active)
CCn1c(-c2cc(OC)c(OC)c(OC)c2)n[nH]c1=S | -10.3 | –
COc1ccc(S(=O)(=O)N/N=C(/C)c2ccncc2)c(OC)c1 | -4.06 | –
Cc1c(NS(=O)(=O)c2ccccc2)cc(Cl)c(O)c1C | -9.8 | –
CCCCC(NC(=O)Cc1c(C)c2cc3c(C)c(C)oc3c(C)c2oc1=O)C(=O)O (stereo unspecified) | -14.1 | –
Oc1ccc(/C=N/N=C/c2ccc(O)cc2)cc1 | -5.85 | –
CC1CC/C(=N/Nc2ccccc2)C(=O)N1 (stereo unspecified) | 0.626 | –
NNC(=O)c1cc(-c2ccccc2)sc1N | -1.19 | –
O=[N+]([O-])c1ccc(-c2cn(-c3ccccc3F)c(=S)[nH]2)cc1 | -1.24 | –
CCN(CC)c1ccc(C2CC(=O)Nc3cc(OC)c(OC)cc32)cc1 (stereo unspecified) | -0.735 | –

SMILES | activity change, negative = inhibition [%] | AC50
O=C(CC(=O)N/N=C/c1ccc(O)cc1)N/N=C/c1ccc(O)cc1 | – | 2.72 µM (active)
CN1CC(=O)N(CC(=O)Nc2ccc(SC(F)F)cc2)C1=O | 0.156 | –
Cc1ccc(-n2c(-c3ccc(Cl)cc3)n[nH]c2=S)c(C)c1 | -6.19 | –
NNC(=O)c1ccc(O)cc1O | -15.9 | –
O=C1CS/C(=N/N=C/c2ccco2)N1Cc1ccc(F)cc1 | -1.89 | –
CC(=O)NC(c1cc(Cl)c2ccccc2c1O)C(C)C (stereo unspecified) | -4.5 | –
CC(=O)Nc1ccc(-c2csc(NNC(=O)c3ccccc3)n2)cc1 | 3.23 | –
COc1ccc(NC2CCCN(C(=O)c3cn(C)c4ccccc34)C2)cc1 (stereo unspecified) | -14.7 | –
S=c1[nH]nc(-c2ccco2)n1C1CCCCC1 | -1.24 | –
Cc1cc(N2CCN(c3ccccc3)CC2)n2ncnc2n1 | -4.68 | –
COc1cc(/C=N/NC(=O)c2cccc([N+](=O)[O-])c2)cc(OC)c1O | -11.4 | –
Cc1csc(/C(=N/OC(=O)c2ccco2)C(N)=O)n1 | -4.37 | –
O=C(Nc1nnc(-c2cccnc2)o1)c1cccc([N+](=O)[O-])c1 | 2.15 | –
Cc1cc(-c2n[nH]c(=S)n2/N=C/c2ccc(Cl)c([N+](=O)[O-])c2)n[nH]1 | -7.21 | –
C=CCn1c(-c2cccc([N+](=O)[O-])c2)n[nH]c1=S | -6.54 | –
COc1cccc(OC)c1C(=O)N1CCN=C1SCc1cccnc1 | 0.71 | –
CC(C)c1ccc(S(=O)(=O)Nc2ccc(O)c(Sc3ncn[nH]3)c2)cc1 | – | 9.35 µM (active)
S=c1[nH]nc(-c2ccco2)n1/N=C/c1ccccc1 | -3.81 | –
COc1ccc(N2CCC(CNC(=O)Nc3ccc(OC)cc3OC)C2)cc1 (stereo unspecified) | -2.98 | –
COc1ccc(/C=N/NC(=O)c2ccn[nH]2)cc1CSc1ccccn1 | -0.553 | –
O=C(NNc1ccc(O)cc1)c1ccc(Br)cc1 | – | 9.05 µM (active)
